IL-1B inflam inh – qHTS for Inhibitors of Inflammasome Signaling: IL-1-beta AlphaLISA Primary Screen; THP-1 LPS/ATP IL-1B secretion, AlphaLISA, 16 h; stronger effect = lower value; activity change, % at 57.5 µM; 360,000 tested, 4.7% active; AID 743279, 2014; in the data active = activity change below about -50%; inconclusive = mostly about -30% to -49%; note: % is set by controls: 0 for no effect and ±100 for the full control effect
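Secreted IL-1B measured by AlphaLISA bead assay after 16 h compound exposure of THP-1 cells; compounds (final up to 57.5 uM) added 1 h before LPS (250 ng/mL) and ATP (1.25 mM) stimulation; lower signal means less secretion.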
HepG2 viability – qHTS for Inhibitors of TGF-b: Cytotox Counterscreen | HepG2 CAGA-GFP viability, ATP luminescence, 18 h | Potency, µM (top dose mostly 46.1 µM), inactives show top-dose activity change, negative = cytotoxicity, most hits filed as cytotoxic | 410,000 tested, 0.76% active; note: potency is the fitted concentration of half-maximal effect
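HepG2 CAGA-GFP cells (1000/well, DMEM with 1% FBS) received compound, then TGF-beta at 500 pg/mL final, and were incubated 18 hours at 37 degrees C. Viability was read by CellTiter-Glo luminescence. Media-only wells were set as complete cell-killing and DMSO as no toxicity.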
TDP1 cell CPT – qHTS for Inhibitors of human tyrosyl-DNA phosphodiesterase 1 (TDP1): qHTS in cells in presence of CPT. 420,000 tested, 12% active. chicken DT40 Tdp1-/-;hTDP1 cells + 20 nM CPT, ATP luminescence, 48 h. AID 686979, 2013. Potency, µM (highest dose often 46.2 µM), for inactives: top-dose activity change, negative = growth inhibition, most hits filed as inhibitors; note: potency is the fitted concentration of half-maximal effect; % is set by controls: 0 for no effect and ±100 for the full control effect; nearly all actives have a fitted effect of over 55% in size
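Chicken DT40 Tdp1-/- cells stably complemented with human TDP1 were seeded at 400 cells/well in medium containing 20 nM camptothecin, exposed to pin-transferred compounds, and grown at 37 °C for at least 48 hr. Viability was read as ATP luminescence.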
TGFb inhibitor – qHTS for Inhibitors of TGF-b. AID 588855, 2011. Potency, µM (highest dose often 46.1 µM), without a hit: top-dose activity, negative = inhibition, usual class: inhibitors. 410,000 tested, 1.2% active. HepG2 CAGA-GFP TGF-b/SMAD3 reporter, GFP fluorescence, 18 h; TGF-beta stimulated, 500 pg/mL final; note: potency is the fitted concentration of half-maximal effect; % is set by controls: 0 for no effect and ±100 for the full control effect; nearly all actives have a fitted effect of over 65% in size
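HEPG2 CAGA-GFP cells (1000/well, DMEM with 1% FBS) were pre-incubated 2 h at 37 degrees C, given compound by pin tool, then stimulated with TGF-beta at 500 pg/mL final for 18 h before per-cell GFP fluorescence imaging.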
ASM inhibitor – Inhibitors of Secretory Acid Sphingomyelinase (S-ASM): qHTS; 340,000 tested, 0.006% active; Potency, µM (series often up to 57.5 µM), without a hit: at the highest dose activity change, negative = inhibition, actives largely listed as inhibitors; placental ASM, HMU-PC fluorogenic substrate, 60 min; Sphingomyelin phosphodiesterase (Homo sapiens), P17405; note: potency is the fitted concentration of half-maximal effect
Target sequence (P17405 47-631 limits assumed): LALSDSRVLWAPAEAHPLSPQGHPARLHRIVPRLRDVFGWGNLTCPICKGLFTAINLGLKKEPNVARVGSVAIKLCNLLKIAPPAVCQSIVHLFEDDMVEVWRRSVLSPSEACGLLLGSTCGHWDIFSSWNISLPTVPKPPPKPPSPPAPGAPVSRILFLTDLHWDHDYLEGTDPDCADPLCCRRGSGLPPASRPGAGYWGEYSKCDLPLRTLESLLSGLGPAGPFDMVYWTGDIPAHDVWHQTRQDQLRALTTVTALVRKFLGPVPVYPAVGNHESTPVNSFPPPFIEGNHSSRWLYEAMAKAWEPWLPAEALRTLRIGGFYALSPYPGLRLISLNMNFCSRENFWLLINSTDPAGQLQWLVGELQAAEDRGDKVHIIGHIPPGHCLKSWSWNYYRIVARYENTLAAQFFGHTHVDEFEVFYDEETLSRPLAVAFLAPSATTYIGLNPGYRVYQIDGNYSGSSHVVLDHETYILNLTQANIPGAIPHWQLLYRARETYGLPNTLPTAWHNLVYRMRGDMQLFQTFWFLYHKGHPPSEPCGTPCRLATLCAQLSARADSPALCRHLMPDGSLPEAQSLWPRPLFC
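Fluorogenic HMU-PC substrate (9 uM final) is turned over by placental ASM in 60 min at 37 C after a 10 min compound preincubation. Reaction ended by alkaline stop (pH 10), with fluorescence read at 386/447 nm.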
TDP1 cell noCPT – qHTS for Inhibitors of human tyrosyl-DNA phosphodiesterase 1 (TDP1): qHTS in cells in absence of CPT; AID 686978, 2013; Potency, µM (highest dose often 46.2 µM), for inactives: at the top dose activity change, negative = growth inhibition, most hits filed as inhibitors; DT40 Tdp1-/- hTDP1 cells, no CPT, ATP luminescence, 48 h; 420,000 tested, 15% active; note: potency is the fitted concentration of half-maximal effect; % is set by controls: 0 for no effect and ±100 for the full control effect; nearly all actives have a fitted effect of over 55% in size
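Stably hTDP1-transfected Tdp1-null chicken DT40 cells were treated with library compounds minus camptothecin and grown for at least 48 hr at 37 °C, after which cellular ATP was quantified by luminescence.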
Active calls of the source: *; u = inconclusive; x = no result shown. Shown are actives, neighbours in structure and some others; about 19% of the full set was active somewhere. Unless noted, calls come from the whole dose curve; as a rule, active = well fitted curve in the direction sought with a large enough effect; inconclusive = small, poorly fitted or top-dose-only effect, or another doubt; inactive = no such curve, though single readings can be large; an effect the other way counts as inactive or inconclusive.

SMILES	IL-1B inflam inh	HepG2 viability	TDP1 cell CPT	TGFb inhibitor	ASM inhibitor	TDP1 cell noCPT
Cn1c(=O)c2sccc2n2c(CCC(=O)N3CCN(c4cccc(Cl)c4)CC3)nnc12	x	1%	u	5%	x	5.8µM*
O=C(c1ccc(Cl)c(S(=O)(=O)N2CCCC2)c1)N1CCN(c2ccccc2F)CC1	-1	1%	u	-4%	2%	16µM*
CC(=O)c1ccc(NC(=O)c2c3c(nc4ccccc24)C(=O)N(C2CCCCC2)C3)cc1	x	-1%	21µM*	15%	x	21µM*
CCOC(=O)C1=C(C)Nc2ncnn2C1c1cccs1 (stereo not drawn)	48	5%	-23%	-19%	35%	-10%
CN(CC(=O)Nc1ccccc1Cl)C(=O)c1cccc(-n2cccc2)c1	-1	-28%	-18%	-18%	5%	u
CN(c1ccccc1)S(=O)(=O)c1ccc(C(=O)N2CCc3ccccc3C2)cc1	19	-25%	u	u	-6%	u
CN(C)c1ccc(NC(=O)Nc2ccc3snnc3c2)cc1	-22	-26%	-1%	u	-6%	-15%
CC(O)(c1cccc(F)c1)c1nc(-c2cc(F)cc(F)c2)cs1 (stereo not drawn)	-12	-64%	2.9µM*	11µM*	x	u
O=C(c1ccccc1Cc1ccccc1)N1CCN(S(=O)(=O)c2ccccc2)CC1	-25	-21%	-28%	12%	x	-28%
CCc1ccc(/C=C2\Oc3cc(OC(=O)N4CCOCC4)ccc3C2=O)cc1	-2	-1%	u	1%	14%	15µM*
O=C(NC(=S)Nc1nc2c(ccc3ccccc32)s1)c1cccs1	0	0%	u	-15%	-6%	15µM*
CCCC#Cc1ccc2c(c1)O[C@@H](CN(C)Cc1ccc3c(c1)OCO3)[C@H](C)CN([C@@H](C)CO)S2(=O)=O	-3	-58%	7.3µM*	u	x	2.3µM*
COc1cccc(C(O)c2nc(-c3ccccc3C)cs2)c1 (stereo not drawn)	22	-27%	u	-7%	x	18µM*
COc1cc2sc(-c3ccccc3OC)c(-c3ccc(OCCN4CCOCC4)cc3)c2cc1OC	-23	-16%	u	24%	u	u
Cc1ccc(C)c(S(=O)(=O)N2CCN(C(=O)CCc3nc4ccccc4c(=O)[nH]3)CC2)c1	19	-15%	21µM*	-5%	-3%	21µM*
OCC1(CCOc2ccccc2)CCN(CCCn2cccn2)CC1	-7	18%	13%	7%	0%	-1%
COCc1c(C(=O)NC2CCCC2)cnn1-c1nccc(-c2ccco2)n1	x	x	4%	x	x	-16%
COc1cc(C(=O)N2CCNC(=O)C2CC(=O)Nc2ccc(C)c(C)c2)cc(OC)c1OC (stereo not drawn)	x	1%	-1%	-10%	x	-18%
CCCCOc1ccc(C(=O)NCC(=O)NCCCn2nc(C)cc2C)cc1	-2	0%	-6%	-3%	-2%	-1%
COc1cc(NC(=O)CCl)ccc(=O)c1	-14	0.71µM*	13µM*	u	x	18µM*
CC1CCN(c2ncnc3ccccc23)CC1	-27	-20%	13µM*	0%	0%	23µM*
COc1ccc(-c2c(N)nnc3c2[nH]c2ccccc23)cc1OC	-64*	7%	u	40%	105%	21µM*
CCNC(=O)c1ccccc1NC(=O)c1cccc(S(=O)(=O)N2CCC(C)CC2)c1	-4	1%	u	-6%	-1%	15µM*
CC(=O)C1=C(O)C(=O)N(c2ccc(S(N)(=O)=O)cc2)C1c1cccc([N+](=O)[O-])c1 (stereo not drawn)	31	5%	-20%	0%	3%	6%
COCCNC(=S)N(CCO)Cc1cc2cc3c(cc2[nH]c1=O)OCCO3	0	4%	-3%	1%	19%	-5%
SMILES	IL-1B inflam inh	HepG2 viability	TDP1 cell CPT	TGFb inhibitor	ASM inhibitor	TDP1 cell noCPT
COC(=O)c1ccc2nc(-c3ccc(C)cc3)c(CC3CCCCC3)n2c1	9	-27%	21µM*	u	x	16µM*
CCCCCn1c(=S)[nH]c2cc(C(=O)N3CCCC3)ccc2c1=O	28	-20%	2%	u	0%	-10%
Oc1ccccc1C1CC(c2cccs2)=NC(c2ccc(Cl)cc2)N1 (stereo not drawn)	u	-93%	21µM*	20µM*	20%	4.1µM*
CCC(C(=O)NC(C)(C)C)n1c(-c2cccc(NC(C)=O)c2)nc2ccccc21 (stereo not drawn)	19	x	5%	x	x	12%
CC(C)C(=O)NC(NC(=S)Nc1cccc2cccnc12)C(Cl)(Cl)Cl (stereo not drawn)	15	0%	8.2µM*	23%	-5%	16µM*
Cc1ccc(CCC(=O)Nc2ccc(CC(=O)O)cc2)o1	-3	1%	u	3%	-3%	u
Cc1nc(=S)n(-c2ccccc2)[nH]1	19	-1%	-1%	6%	1%	5%
CC1(NC(=O)CC(c2ccccc2)(c2ccccc2)c2ccccc2)CCN(CCCc2ccccc2)C1=O (stereo not drawn)	-13	-21%	23µM*	8.9µM*	u	21µM*
CC(N)c1csc(Nc2nncc3ccccc23)n1 (stereo not drawn)	-70*	-29%	u	1%	x	u
COc1ccc(CNCC(O)(c2ccccc2)c2ccc(F)cc2)cc1 (stereo not drawn)	-89*	-43%	21µM*	u	-5%	15µM*
Cc1ccc(-c2nnc(Nc3ccc(C(N)=O)cc3)c3ccccc23)cc1S(N)(=O)=O	x	-23%	10%	-3%	x	0%
CC(C)c1ccc(NCCC(=O)c2ccc(Br)cc2)cc1	14	7%	-19%	-3%	5%	-20%

From PubChem BioAssay
